This passage reports growth inhibition results from PubChem BioAssay (NCI).

Test [1] can be described thus: NCI Yeast Anticancer Drug Screen. Data for the rad50 strain (AID 155).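 Further: 0% = growth of vehicle-only cultures of the same strain.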 The conditions noted are these: S. cerevisiae rad50 strain growth inhibition; at 50.0 µM; hits give high values. An outline of the steps: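 Yeast carrying a defined DNA repair defect were exposed to test compounds, and growth was compared with vehicle-treated controls to give percent inhibition.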

Test [2] is described as follows: NCI Yeast Anticancer Drug Screen. Data for the mec2-1 strain (AID 157). The conditions noted are these: S. cerevisiae mec2-1 strain, at 50.0 µM, hits give high values. In outline:
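Test agents were screened against the mec2-1 yeast strain, with defined DNA repair or cell cycle alteration. Growth was scored as inhibition against vehicle-only controls.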

Test [3] in a line: NCI Yeast Anticancer Drug Screen. Data for the sgs1 mgt1 strain (AID 161).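 Further: 0% = growth of cultures given vehicle only.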 The note with it: S. cerevisiae sgs1 mgt1 strain, at 50.0 µM, hits give high values. An outline of the steps:
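Inhibition of yeast growth, normalised to vehicle-treated controls, is reported for a strain bearing genetic alterations in DNA damage repair.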

Test [4] is described as follows: NCI Yeast Anticancer Drug Screen. Data for the cln2 rad14 strain (AID 165).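 Further: 0% = growth equal to vehicle treated cultures.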 The conditions noted are these: S. cerevisiae cln2 rad14 strain, at 50.0 µM, hits give high values. An outline of the steps: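 Growth of compound-exposed yeast (cln2 rad14 genotype) measured and expressed as inhibition relative to vehicle.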
A short description of test [5]: NCI Yeast Anticancer Drug Screen. Data for the bub3 strain (AID 167). The conditions noted are these: S. cerevisiae bub3 mutant strain, at 50.0 µM, hits give high values. In outline:
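Compounds were applied to a genetically altered yeast strain carrying a cell-cycle control defect. Growth inhibition was scored against vehicle-treated controls.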

Test [6] can be described thus: NCI Yeast Anticancer Drug Screen. Data for the mlh1 rad18 strain (AID 175). The note with it: S. cerevisiae mlh1 rad18 strain growth inhibition; at 50.0 µM; hits give high values. In outline:
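In this whole-cell yeast screen, a strain with altered DNA damage repair is challenged with compound, and its growth is measured against matched vehicle-treated controls.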

This is part of a sample that, as a whole, favours compounds with a hit. Of some 79,000 tested, about 15% had one in any assay. Unmarked numbers belong to inactive results. The source made the active and inactive calls. No stated cut-off is given here; in the data, active means growth inhibition above about 70%; inactive means the rest.

On to `O=P(O)(O)c1ccc(Cl)cc1`, for which the growth inhibition in test [1] is -1.8%; in test [2] it was -1.3%; in test [3], -1.65%; in test [4] it was 8.7%; in test [5] it was 8.55%; in test [6] it was -9.4%.
As to `O=C(O)CS(=O)(=O)Cc1ccc(Cl)cc1Cl`, the growth inhibition in test [1] is 15.6%; in test [2], 20.4%; in test [3], 24%; in test [4], 12.8%; in test [5] it was 25.1%; in test [6], 18.6%.
For the molecule `COc1ccc(C2SC(N)=Nc3c2c(C)nn3C(=O)c2ccccc2O)cc1` (stereo not given), the growth inhibition in test [1] is 15.9%; in test [2] it was 10.1%; in test [3] it was 40.5%; in test [4] it was 5.85%; in test [5] it was 49.1%; in test [6], 29.4%.
`CCC1(C(=O)O)NC(=O)NC1=O` (stereo not given): the growth inhibition in test [1] was -2.55%; in test [2] it was -11.6%; in test [3], -12.3%; in test [4], -8.95%; in test [5], 4.5%; in test [6] it was -4.25%.
In the case of `CCCCN(CCCC)C(=O)C(O)C(=O)N(CCCC)CCCC`, the growth inhibition in test [1] was -5.05%; in test [2] it was -13.8%; in test [3], -4.4%; in test [4], -9.6%; in test [5], -13.3%; in test [6], -3.8%.
As for `CCOC(=O)CCC(NC(=O)OCc1ccccc1)C(=O)NC(CCC(=O)OCC)C(=O)NC(CCC(=O)OCC)C(=O)NC(CCC(=O)OCC)C(=O)NC(CCC(=O)OCC)C(=O)NC(CCC(=O)OCC)C(=O)NC(CCC(=O)OCC)C(=O)OCC` (stereo not given), the growth inhibition in test [1] was -23.8%; in test [2], -16.5%; in test [3], -10.2%; in test [4], 26.2%; in test [5], -10.7%; in test [6], 2.2%.
`CN1CCC/C1=C/C(=O)c1ccccc1[N+](=O)[O-]`: the growth inhibition was 2.9% in test [1]; -0.1% in test [2]; -0.65% in test [3]; -28.3% in test [4]; 9.6% in test [5]; -11.7% in test [6].
For the molecule `CC(C)N(C(=O)C12C3C4C5C3C1(C(=O)N(C(C)C)C(C)C)C5C42)C(C)C` (stereo not given), the growth inhibition is 16.5% in test [1]; 17.4% in test [2]; 12.2% in test [3]; 1% in test [4]; 19.9% in test [5]; 14.4% in test [6].
With `CC(=O)NC1C(OCc2ccccc2)OC(CO)C(O)C1OC(C)C(=O)NC(C)C(=O)N[C@@H](CCC(=O)OCCCNC1c2ccccc2Nc2cccc([N+](=O)[O-])c21)C(N)=O` (stereo not given in full), the growth inhibition in test [1] is 63.4%; in test [2], 82.7% (active); in test [3], 78.2% (active); in test [4] it was 83.5% (active); in test [5] it was 11.7%; in test [6], 77.8% (active).
Turning to `CCN(CC)CCCC(C)NC(=O)c1ccc2c(c1)C(=O)c1ccccc1C2=O` (stereo not given), the growth inhibition in test [1] is 6%; in test [2], 19.1%; in test [3], 16.9%; in test [4], 36.4%; in test [5], -17.7%; in test [6] it was -33.9%.
Turning to `O=C(N=C1[Se]C(=Nc2ccccc2)C(=Nc2ccccc2)N1c1ccccc1)c1ccccc1`, the growth inhibition in test [1] was 9.45%; in test [2] it was 5.1%; in test [3] it was 6.55%; in test [4], 20.6%; in test [5], 2.75%; in test [6] it was 3.25%.
With `NNC(=O)c1cccc2c1Oc1ccccc1S2`, the growth inhibition in test [1] is 21.5%; in test [2], -12.9%; in test [3] it was 10.9%; in test [4], -63.9%; in test [5] it was -11.9%; in test [6] it was 25.1%.
As for `NS(=O)(=O)c1ccc(NC(=O)c2cccn3c(=O)c4ccccc4nc23)cc1`, the growth inhibition in test [1] was 6.6%; in test [2], 9.45%; in test [3] it was -7.6%; in test [4], 27.2%; in test [5] it was -0.25%; in test [6] it was 14.9%.
With `CC(C)(C)OC(=O)CC(NC(=O)OC(C)(C)C)C(=O)N[C@@H]1CCCC[C@H]1C(=O)OCc1ccccc1` (stereo not given in full), the growth inhibition in test [1] was 8.3%; in test [2] it was 15.2%; in test [3], 9.55%; in test [4], 8.35%; in test [5], 14.7%; in test [6], 23.1%.
`NCC(=O)c1cc2ccccc2[n+]([O-])c1`: the growth inhibition in test [1] was 1.6%; in test [2] it was -4.45%; in test [3] it was 1.8%; in test [4], -51.2%; in test [5], -8.5%; in test [6] it was -14.4%.
In the case of `Cc1ccc(SCC(CF)OC(C)n2cnc3c(=O)[nH]c(N)nc32)cc1` (stereo not given), the growth inhibition in test [1] was 9.8%; in test [2] it was 6.1%; in test [3], -27.4%; in test [4], 23.4%; in test [5], 7.55%; in test [6], -46.5%.
Regarding `CN1CCN(Cc2oc(CO)cc(=O)c2O)CC1`, the growth inhibition in test [1] was -3.8%; in test [2], -22.9%; in test [3], 5.2%; in test [4], 12.2%; in test [5], 16.8%; in test [6], -7.65%.
Consider `Cc1ccc(S(=O)(=O)Nc2ccc3ncsc3c2[N+](=O)[O-])cc1`, for which the growth inhibition in test [1] was 97.2% (active); in test [2], 98.7% (active); in test [3] it was 98.3% (active); in test [4] it was 98.2% (active); in test [5], 98% (active); in test [6], 98% (active).
Turning to `N#Cc1cc(Cl)ccc1N=Cc1c(Cl)cccc1Cl`, the growth inhibition in test [1] is 19.4%; in test [2], 16.5%; in test [3], 39.4%; in test [4], 14.6%; in test [5] it was -6.55%; in test [6], 12.8%.
For the molecule `CCC(=O)Oc1ccc(CCC(C)=O)cc1OC`, the growth inhibition in test [1] was 4.15%; in test [2], -7.55%; in test [3] it was -16.8%; in test [4] it was -26.6%; in test [5] it was -2.3%; in test [6] it was 25.8%.
